Assay results taken from PubChem BioAssay (NCI).
About 83,000 compounds went through this panel and 20% of them were active in at least one assay; those are over-represented in the sample as a whole.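 The endpoint reported here, percent growth, reads 100 for growth as untreated, 0 for no net growth and -100 for all cells dead.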 The source made the active and inactive calls. Rule for the calls: active = growth percent below 10; inactive = the rest.

What was measured:
Assay in all cases: NCI-60 one-dose screen, 48 h (100 = growth as untreated, 0 = no growth, -100 = all killed)
Conditions in all cases: 10 µM unless noted
[1] = system: NCI-H23 lung
[2] = system: NCI-H226 lung
[3] = system: NCI-H322M lung
[4] = system: HOP-62 NSCLC
[5] = system: NCI-H460 lung
[6] = system: HOP-92 NSCLC
[7] = system: A549/ATCC NSCLC
[8] = system: 786-0 renal
[9] = system: COLO 205 colon

Measured: growth

Cc1cc(C)cc(S(=O)(=O)n2ccc(-c3ccc4c(c3)CCC(C)(C)O4)n2)c1
inactive: [1] 73.6% | [2] 66.8% | [3] 92% | [4] 116% | [5] 84.4% | [6] 78.1% | [7] 80.8% | [8] 82.8% | [9] 103%

O=C1C(=O)c2c(nc3ccc(Cl)cn23)-c2ccccc21
active: [1] -45.4% | [2] -53.9% | [3] -92.1% | [4] -87.9% | [5] -100% | [6] -79.8% | [7] -80.8% | [8] -100% | [9] -100%

CN(C)CCCNc1nn2c(=O)c3ccccc3nc2c2ccccc12
inactive: [1] 54.1% | [2] 53.4% | [3] 61.9% | [4] 47.5% | [5] 19.9% | [6] 23.3% | [7] 24% | [8] 59% | [9] 37.1%

O=C(CN1CCN(c2ccc(Cl)cc2)CC1)N1CCN(c2nnc(-c3ccc(Cl)cc3)c(-c3ccc(Cl)cc3)n2)CC1
inactive: [1] 85% | [2] 62% | [3] 77.9% | [4] 103% | [5] 75.3% | [6] 60.1% | [7] 15% | [8] 80.6% | [9] 90.8%

C(#Cc1ccccc1C#Cc1ccccn1)c1ccc(OCCCCCCOc2ccc(C#Cc3ccccc3C#Cc3ccccn3)cc2)cc1
inactive: [1] 57.3% | [2] 67.3% | [3] 67.8% | [4] 38.2% | [5] 19.9% | [7] 25.3% | [8] 29.3% | [9] 120%
active: [6] 9.48%

Cc1cc(C(=O)Nc2ccc3cc(CN4CCOCC4)ccc3n2)c(C)n1-c1ccccc1
inactive: [1] 12.7% | [2] 21.9% | [3] 94.2% | [4] 36% | [5] 59.3% | [6] 51.7% | [7] 28% | [8] 56.7% | [9] 40.5%

COc1ccc(NS(=O)(=O)N2CCCCC2)cc1
inactive: [1] 106% | [2] 96.2% | [3] 102% | [4] 107% | [5] 113% | [6] 84.6% | [7] 108% | [8] 109% | [9] 105%

O=C1c2cc3c(cc2-c2c1c1ccc(Cl)cc1c(=O)n2CCCNCCO)OCO3
active: [1] -73% | [2] -70.9% | [3] -84.5% | [4] -81.4% | [5] -75.4% | [6] -79.4% | [7] -82.2% | [8] -81.6% | [9] -88.6%

COc1cc(/C=C/C(=O)C(C(=O)/C=C/c2ccc(OC(=O)CCNc3nnc(C)s3)c(OC)c2)C(=O)CCNc2nnc(C)s2)ccc1OC(=O)CCNc1nnc(C)s1
active: [5] -29% | [6] -16.4% | [8] -38% | [9] -26.3%
inactive: [1] 11.9% | [2] 24.5% | [3] 42.1% | [4] 27.6% | [7] 34.3%

CC(=O)[C@H]1CC[C@H]2[C@@H]3C[C@H](C)C4=CC(=O)CC[C@]4(C)[C@H]3C(=O)C[C@]12C
inactive: [1] 102% | [2] 104% | [3] 117% | [4] 99.1% | [5] 107% | [6] 85.3% | [7] 98.7% | [8] 112% | [9] 94.3%

CC(C)N(Cc1ccccc1)c1c(S)ssc1=S
active: [3] 7.56% | [4] 9.6% | [5] 4.45% | [6] -36.2% | [7] 4.58% | [9] -40.1%
inactive: [1] 22.8% | [2] 14.2% | [8] 10.6%

CS(=O)(=O)N1CCN(Cc2cc3nc(-c4cccc5[nH]ncc45)nc(N4CCOCC4)c3s2)CC1 (tested in a mixture with another compound)
active: [2] 8.7% | [3] 3.39% | [6] -37.6% | [7] 4.32% | [8] -10.5% | [9] 8.18%
inactive: [1] 23.4% | [4] 23.6% | [5] 21.7%

O=C(NN1C(=O)c2cc(C(=O)O)c(C(=O)O)cc2C1=O)c1ccncc1
active: [6] 4.14%
inactive: [1] 108% | [2] 95% | [3] 102% | [4] 99.3% | [5] 111% | [7] 119% | [8] 107% | [9] 105%

COCCOCCOCCOCCOc1ccc2c(c1)C(=O)c1nc3ncccc3c(=O)n1-2
active: [1] -40.1% | [2] -49.3% | [3] -88% | [4] -83% | [5] -61.2% | [6] -18.7% | [7] -77.4% | [8] -51.5% | [9] -85.9%

COC(=O)[C@H](CCCCNC(=O)OCc1ccccc1)NC(=O)[C@@H](NC(=O)Nc1cc(C(F)(F)F)cc(C(F)(F)F)c1)C(C)C
inactive: [2] 39% [100 µM] | [3] 19.9% [100 µM] | [7] 45.1% [100 µM]
active: [1] -45.6% [100 µM] | [4] -84.2% [100 µM] | [5] -23.1% [100 µM] | [6] -69.5% [100 µM] | [8] -91.7% [100 µM] | [9] -12.8% [100 µM]

C=C1CCC2C3(C)COC(c4ccccc4)OC3CCC2(C)C1C/C=C1/C(=O)OCC1OC(C)=O (configuration not stated)
inactive: [1] 101% | [2] 59.6% | [3] 97% | [4] 96.1% | [5] 103% | [6] 100% | [7] 83.9% | [8] 95.3% | [9] 103%

O=C1Nc2ccc(Cl)cc2[C@@](C#CC2CC2)(C(F)(F)F)O1
inactive: [1] 87.8% | [2] 81.4% | [3] 80.9% | [4] 104% | [5] 102% | [6] 93.2% | [7] 70.7% | [8] 96.6% | [9] 127%

Cc1n(Cc2ccc3ccccc3c2)cc[n+]1Cc1ccc2ccccc2c1
inactive: [2] 19% | [3] 48.9% | [4] 18% | [7] 42.3% | [8] 34%
active: [1] 5.53% | [5] 9.12% | [6] -20.3% | [9] -57.2%

COC(=O)c1cc2oc(/C=N\NC(=O)c3cc4oc(C)c(C)c4[nH]3)cc2[nH]1
active: [6] -34.1%
inactive: [1] 104% | [2] 117% | [3] 106% | [4] 110% | [5] 111% | [7] 112% | [8] 107% | [9] 94%

O=c1[nH]c(SCc2ccccc2)nc2nc(Nc3ccc(NC(=S)Nc4ccccc4)cc3)nc(-c3ccc(O)cc3O)c12
active: [6] -2.6%
inactive: [1] 97.3% | [2] 93.2% | [3] 121% | [4] 102% | [5] 103% | [7] 105% | [8] 94.7% | [9] 98.2%

CC(=O)OCC(=O)[C@@]1(O)CC[C@H]2[C@@H]3CCC4=CC(=O)CC[C@]4(C)[C@@]3(F)[C@@H](O)C[C@@]21C
inactive: [1] 108% | [2] 68.8% | [3] 129% | [4] 109% | [5] 94% | [6] 66.9% | [7] 78.4% | [8] 116% | [9] 97.8%

Cc1ccc2nc(-c3ccc(N(C)C)c(Br)c3)cn2c1
inactive: [1] 92% | [2] 98.4% | [3] 120% | [4] 93.4% | [5] 40.3% | [6] 126% | [7] 98.9% | [8] 87.8% | [9] 89.3%

O=C1CSC(c2ccccc2O)N1c1nnc(Cn2ccnc2)o1 (configuration not stated)
inactive: [1] 67.9% | [2] 91.4% | [3] 69.6% | [4] 67.2% | [5] 34.8% | [6] 69.1% | [7] 66.5% | [8] 59.1% | [9] 92.6%

COc1ccc(OC)c2c1CCC1(C2)NC(=O)NC1=O (configuration not stated)
inactive: [1] 106% | [2] 102% | [3] 107% | [4] 95.2% | [5] 107% | [6] 69.3% | [7] 98.9% | [8] 113% | [9] 98.9%

COc1ccc(-c2ccc(O)c(C(=O)/C=C/c3cc(OC)c(OC)c(OC)c3)c2)cc1
inactive: [1] 72.7% | [2] 99.1% | [3] 81.8% | [4] 103% | [5] 79.9% | [6] 56% | [7] 80.5% | [8] 99.4% | [9] 83.7%

O=C(/C=C/c1ccc(C(F)(F)F)cc1)c1ccc(Nc2nc(NCCO)nc(NCCO)n2)cc1
inactive: [1] 84.3% | [2] 75.3% | [3] 74.8% | [4] 22.3% | [5] 82.8% | [6] 99.3% | [7] 34.9% | [8] 30.4% | [9] 37.3%

Clc1ccc2nc(CI)c(CI)nc2c1
inactive: [1] 85.8% | [2] 56.4% | [3] 83.7% | [4] 94.3% | [5] 118% | [6] 19.3% | [7] 96.1%
active: [8] 0.747% | [9] 0%

Cn1cc(NC(=O)Nc2cc(C(=O)O)n(C)c2)cc1C(=O)O
inactive: [1] 109% | [2] 82.1% | [3] 100% | [4] 94.3% | [5] 120% | [6] 119% | [7] 102% | [8] 109% | [9] 113%
